# Experimental data reported in ChEMBL document CHEMBL3988442, “University of Dundee, Small-Polar-MMV Screening Library” (2021).
# Target: AMP-activated protein kinase, AMPK (Homo sapiens) (UniProt P54646+O43741+P54619+Q9UGJ0+Q9Y478+Q13131+Q9UGI9)
# Assay: AMP-dependent Kinase enzyme assay. An in vitro enzyme assay that detects ADP turnover that is directly proportional to AMPK activity. This uses naive AMPK that is activated during the assay with MK-8722
# Assay type: functional
# Set-up: scale not given: direction of the effect not stated beside the values
# Settings: 30 µM
row,SMILES,Percent Effect
1,Cc1cc(C2CCCN(Cc3nc(Cc4ccccc4)no3)C2)n[nH]1 (stereo not given),3.74%
2,Cc1nc(C(C)C)sc1C(C)N(C)C(=O)c1ccc(=O)n(C)c1 (stereo not given),5.47%
3,Cc1cc(=O)n2nc(Oc3ccc(C#N)cc3Cl)sc2n1,-3.6%
4,Cn1cc(NC(=O)Cc2ccccc2Br)cc1C(N)=O,3.12%
5,CCNC(=O)c1ccc(NC(=O)N(C)Cc2cccn2C)c(C)c1,12.2%
6,COCCC(=O)N(CCC#N)c1ccc(C)c(C)c1,-6.74%
7,Nc1ccnc(N2CCC(c3nccn3CC3CC3)CC2)n1,-3.62%
8,O=C(c1cc(C2CC2)nc2onc(-c3ccccc3)c12)N1CC[C@H](O)C1,4.74%
9,Cc1cc(Br)ccc1C(=O)Nc1c(C(N)=O)n[nH]c1C,1.52%
10,Cc1ncsc1C(=O)N1CCCC1c1c(C)nn(C)c1C (stereo not given),1.43%
11,O=C(NCc1ccc(N2CCSCC2)cc1)NCc1cc[nH]n1,-0.457%
12,O=C(CC1=CSC2=NCCN12)N1CCCC(CCc2cccc(F)c2)C1 (stereo not given),13.4%
13,CN(CCCO)C(=O)c1cc(COc2ccc3c(c2)CCCC3)on1,-1.01%
14,Cn1ccc(C(=O)N2CCCC2c2cc[nH]n2)n1 (stereo not given),4.63%
15,NC(=O)CN1CCC(C(=O)NCC(O)c2cccc(F)c2)CC1 (stereo not given),-5.48%
16,COc1cccc(C(=O)N2CCN(C(=O)CCCc3cn[nH]c3)CC2)c1,-1.35%
17,COc1cccc(CCC(=O)Nc2cnc3c(c2)c(C)nn3C)c1OC,5%
18,CC(Cc1cccc(F)c1)C(=O)NS(=O)(=O)c1ccc(F)cc1 (stereo not given),0.261%
19,O=C(NCC(F)(F)F)c1ccc(-n2cccn2)nn1,0.877%
20,CCn1cnnc1CNS(=O)(=O)N1CCCC1c1ccco1 (stereo not given),-5.92%

row,SMILES,Percent Effect
1,O=C(c1cccc2ccnn12)N1CCC[C@H]1CN1CCCC1,-0.374%
2,CC(C)N(Cc1ccccn1)C(=O)CCC(=O)c1ccccc1,-4.49%
3,Cc1nccn1CC1CCCN(C(=O)Cc2ccsc2)C1 (stereo not given),0.964%
4,CN(Cc1ccccc1)S(=O)(=O)N1C[C@H](C2CC2)[C@@H](N)C1,-0.41%
5,CC(CNC(=O)CCn1cncn1)N1CCc2ccccc21 (stereo not given),6.66%
6,N#Cc1cccc(N2CCCC(CO)(CCOc3ccccc3)C2)n1 (stereo not given),3.31%
7,Cc1cccnc1NC(=O)c1ccc(F)c(S(=O)(=O)N2CCC2)c1,-5.84%
8,CCn1ncnc1C(C)Nc1cc(C2CC2)ncn1 (stereo not given),3.16%
9,CS(=O)(=O)N1CC[C@]2(O)CCN(c3cc(C#N)ccn3)C[C@@H]2C1,-6.37%
10,O=C(Cn1cc(Cl)cn1)N1CCNC1=O,-8.6%
11,CN1CC2(CCCN(CCOCc3ccccc3)C2)OC1=O (stereo not given),-1.54%
12,CC(C)Cn1ccnc1CNC(=O)N1CCCC1CN1CCOCC1 (stereo not given),-4.29%
13,O=C(Cc1nc(-c2ccncc2)n[nH]1)N1CCOCC1,7.55%
14,O=C(c1ccc(Cl)s1)N1CCCn2nc(CN3CC[C@H](F)C3)cc2C1,3.24%
15,CN(CCc1ncnn1C1Cc2ccccc2C1)C1CCS(=O)(=O)C1 (stereo not given),-4.47%
16,O=C1C(N2CC[C@@H](O)C2)CCCN1Cc1cccc(C(F)(F)F)c1 (stereo not given in full),5.51%
17,CCN(CC)c1nc2sc(C(=O)N3CCNC(=O)C3)cc2s1,3.77%
18,CCCc1nnc(N2CCC(N3CCCC3)CC2)o1,-4.2%
19,Cc1cc(=O)c2cc(F)ccc2n1CC(=O)O,7.06%
20,Cc1ncoc1C(=O)N1CCCC(c2ccc3c(N)nn(C)c3n2)C1 (stereo not given),11.4%
